Assay outcomes as filed in PubChem BioAssay.
An excerpt weighted towards active compounds, which were near 21% of everything screened.
Pf growth 96h: Primary qHTS for delayed death inhibitors of the malarial parasite plastid, 96 hour incubation; P. falciparum luciferase reporter growth, 96 h; Potency, µM (highest dose often 28.7 µM), actives largely listed as inhibitors; hit rate 6.9% among 320,000
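Two-generation exposure (96 h) targets delayed-death phenotype. Reporter parasites carrying integrated firefly luciferase, in red cells at 2% hematocrit and 0.05% parasitemia final, kept at 37 C, 5% CO2; luminescence loss indicates inhibition.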
Cycloheximide cs: Cycloheximide Counterscreen for Small Molecule Inhibitors of Shiga Toxin; cell reporter, cycloheximide protein synthesis inhibition counterscreen; max response, %; hit rate 12% among 300,000; AID 2314, 2010; in the data active = max response mostly above about 13%, no sharp cut-off; inactive = mostly below about 14%; note: read at 38.3 µM for the half of the compounds with a filed dose
HCV inhibitor: qHTS Assay for Inhibitors of Hepatitis C Virus (HCV) | Huh7.5.1 HCVcc-Cre infection, luciferase reporter, 44 h | Potency, µM (doses to about 41.8 µM), hits mostly inhibitors | hit rate 3.4% among 340,000 | AID 651820, 2012
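Antiviral activity was scored by luciferase reporter output from cells infected with HCVcc-Cre (~0.5 moi) in presence of compound, 44 h infection period, cells seeded 1,000/well 4 h prior.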
Shiga inhibitor: A qHTS for Small Molecule Inhibitors of Shiga Toxin; AID 2315, 2010; hit rate 9.2% among 290,000; inhibition, % at 38.7 µM; Vero cells, Shiga toxin protein synthesis inhibition reporter; in the data active = inhibition mostly above about 28%, no sharp cut-off; inactive = mostly below about 43%
HCMV antiviral: qHTS Assay for inhibitors of the human cytomegalovirus (HCMV) | activity change, negative = inhibition, % at 57.5 µM | HFF cells, HCMV-luciferase reporter, 72 h; hits give low values | hit rate 4.5% among 410,000; in the data active = activity change below about -60%; inconclusive = no clear call, values can overlap the other calls; inactive = above about -39%
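Two compound doses tested in HFFs infected with HCMV-luciferase, MOI 1 PFU/cell, 72 h at 37C. Lysate luminescence read with OneGlo; data normalized against buffer-only and 10uM Salinomycin inhibitor controls.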
Pf growth 48h: Primary qHTS for delayed death inhibitors of the malarial parasite plastid, 48 hour incubation; P. falciparum luciferase growth in erythrocytes, 48 h; Potency, µM (top dose mostly 28.7 µM), usual class: inhibitors; hit rate 5.9% among 310,000
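Cell-based growth assay: transgenic P. falciparum expressing firefly luciferase, cultured in red cells within RPMI 1640 containing 0.5% w/v Albumax, 24 mM bicarbonate and gentamycin. A drop in luciferase activity indicates inhibition.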
Numbers stand for hits; [ ] = another dose, or the depositor's remark. Unless noted, calls come from the whole dose curve; as a rule, active = well fitted inhibition curve with a large enough effect; inconclusive = small, poorly fitted or top-dose-only effect, or another doubt; inactive = no such curve, though single readings can be large or run the other way.

How did CCOc1ccc(N2C(=O)CC(=O)NC2=O)cc1 do in these assays?
Pf growth 96h: 10µM; Cycloheximide cs: inactive; HCV inhibitor: inactive; HCMV antiviral: inactive; Pf growth 48h: inactive

How did O=Cc1sc(Nc2ccccc2)nc1Cl do in these assays?
Pf growth 96h: inactive; Cycloheximide cs: 18; HCV inhibitor: inconclusive; Shiga inhibitor: inactive; HCMV antiviral: inactive; Pf growth 48h: inactive

What do the screens show for `CN(C(=O)c1ccc(-c2nn(C)c(=O)c3ccccc23)cc1)C1CCCCC1`?
Pf growth 96h: inactive; Cycloheximide cs: inactive; HCV inhibitor: inconclusive; Shiga inhibitor: inactive; HCMV antiviral: inactive; Pf growth 48h: 11.7µM

What do the screens show for `Cc1ccc(S(=O)(=O)N2CCCCC2)cc1NC(=O)Cc1c[nH]c2ccccc12`?
Pf growth 96h: 5.2µM; Cycloheximide cs: inactive; HCV inhibitor: inconclusive; Shiga inhibitor: inactive; HCMV antiviral: inactive; Pf growth 48h: inconclusive

Results for Cn1c(CC(=O)Nc2ccc(Cl)cc2)nnc1SCC(=O)N1CCOCC1 ?
Pf growth 96h: inconclusive; Cycloheximide cs: inactive; HCV inhibitor: inactive; Shiga inhibitor: inactive; HCMV antiviral: inactive; Pf growth 48h: inactive

How did NNC(=O)c1ccccc1OCCOc1ccccc1 do in these assays?
Pf growth 96h: inactive; Cycloheximide cs: inactive; HCV inhibitor: inactive[8.37 µM]; Shiga inhibitor: inactive; HCMV antiviral: inactive; Pf growth 48h: inactive

Results for O=C(O)c1sc(Nc2ccccc2)nc1-c1ccccc1 ?
HCMV antiviral: inactive

What do the screens show for `COc1ccccc1CCN=C(N)NS(=O)(=O)c1ccc(C)c(C)c1`?
Pf growth 96h: inactive; Cycloheximide cs: inactive; HCV inhibitor: inconclusive; Shiga inhibitor: inactive; Pf growth 48h: inconclusive

What do the screens show for `CC1CCCN(C(=O)CSc2nnc(-c3c[nH]c4ccccc34)o2)C1` (centres undefined)?
Pf growth 96h: inconclusive; Cycloheximide cs: 34.7; HCV inhibitor: inactive; Shiga inhibitor: inactive; HCMV antiviral: inactive

Results for Cc1cc(S(=O)(=O)NCC(C)C)ccc1OCC(=O)NCc1ccco1 ?
Pf growth 96h: inactive; Cycloheximide cs: inactive; HCV inhibitor: inactive; Shiga inhibitor: inactive; HCMV antiviral: inactive; Pf growth 48h: inactive

Results for COc1ccc(-c2ccc(C(=O)NCc3ccncc3)c3occc23)c(C)c1 ?
HCMV antiviral: -91.1

What do the screens show for `O=C1CCCc2nc(N3CCCCC3)sc21`?
Pf growth 96h: inactive; Cycloheximide cs: 30; HCV inhibitor: inactive; Shiga inhibitor: 51; HCMV antiviral: inconclusive; Pf growth 48h: inactive

How did CN(Cc1ccccc1)C(=O)c1ccc(NC(=O)Cc2ccc(NC(=O)C3CCCN(C(=O)C4CCC4)C3)cc2)cc1 (centres undefined) do in these assays?
HCV inhibitor: inconclusive; HCMV antiviral: inactive

How did Cc1ccc(Cl)cc1NC(=O)c1sc2nc(-c3ccccc3)cn2c1C do in these assays?
HCMV antiviral: -63

What do the screens show for `Cc1c[nH]c2cccc(OCC(O)CNC(C)(C)C)c12` (centres undefined)?
Pf growth 96h: inactive; Cycloheximide cs: inactive; HCV inhibitor: inactive; Shiga inhibitor: inactive; HCMV antiviral: inactive; Pf growth 48h: inactive

Results for O=C(CSCCc1ccccn1)Nc1ccccn1 ?
Pf growth 96h: inactive; Cycloheximide cs: 15; HCV inhibitor: inactive; Shiga inhibitor: inactive; HCMV antiviral: inactive; Pf growth 48h: inactive

Results for Cc1cc(NC(=O)CSc2nc3ccccc3cc2C#N)no1 ?
Pf growth 96h: inactive; Cycloheximide cs: inactive; HCV inhibitor: inactive; Shiga inhibitor: 39.0; HCMV antiviral: inactive; Pf growth 48h: inactive

How did CC(NC(=O)CN1CCCC1)c1ccccc1 (centres undefined) do in these assays?
Pf growth 96h: inactive; Cycloheximide cs: inactive; HCV inhibitor: inactive; Shiga inhibitor: inactive; HCMV antiviral: inactive; Pf growth 48h: inactive

How did C/C(=C\C(=O)c1ccccc1)NNc1nc2ccccc2s1 do in these assays?
Pf growth 96h: inactive; Cycloheximide cs: 44; HCV inhibitor: inactive; Shiga inhibitor: 110; HCMV antiviral: inactive; Pf growth 48h: inactive

Results for CCOC(=O)Cc1ccc(NC(=O)N2CCC(CN3CCCCCC3)CC2)cc1 ?
HCMV antiviral: inactive

What do the screens show for `CC(C)NC(=S)N/N=C1\CCCCC1C1CCCCC1` (centres undefined)?
Pf growth 96h: 3.3µM; Cycloheximide cs: inactive; HCV inhibitor: inactive; Shiga inhibitor: inactive; HCMV antiviral: inactive

What do the screens show for `O=C(c1ccc(Cl)cc1)C1C2C(=O)N(c3ccccc3)C(=O)C2C2CCCN21` (centres undefined)?
Pf growth 96h: 15µM; Cycloheximide cs: inactive; HCV inhibitor: inactive; Shiga inhibitor: inactive; HCMV antiviral: inactive; Pf growth 48h: inconclusive

How did CCOC(=O)Cc1csc(Nc2c(C)n(C)n(-c3ccccc3)c2=O)n1 do in these assays?
Pf growth 96h: inactive; Cycloheximide cs: inactive; HCV inhibitor: inactive; Shiga inhibitor: inactive; HCMV antiviral: inactive; Pf growth 48h: inactive

What do the screens show for `O=[N+]([O-])c1cc(-c2nc(-c3ccccc3)no2)ccc1NC1CCCC1`?
HCMV antiviral: inactive

How did O=C(CSc1nc(=O)n(Cc2ccccn2)c2c1CCC2)Nc1cccc(Cl)c1 do in these assays?
HCMV antiviral: inactive

How did CNC(=O)c1ccc(CSc2nc3ccncc3n2Cc2ccc(C)cc2)cc1 do in these assays?
HCMV antiviral: inactive

How did CCCN(CCC)C(=O)Cn1c(SCc2cccc(F)c2)nc2cccnc21 do in these assays?
HCMV antiviral: inactive

What do the screens show for `O=C(N=Nc1c(O)[nH]c2ccc(Br)cc12)c1cc(-c2cccs2)nc2ccccc12`?
Pf growth 96h: inactive; Cycloheximide cs: inactive; HCV inhibitor: inconclusive; Shiga inhibitor: inactive; HCMV antiviral: -60.6; Pf growth 48h: inactive

What do the screens show for `COc1cc([N+](=O)[O-])ccc1N`?
Pf growth 96h: 9.28µM; Cycloheximide cs: inactive; HCV inhibitor: inactive; Shiga inhibitor: inactive; HCMV antiviral: inactive; Pf growth 48h: inactive

What do the screens show for `CSc1ncccc1C(=O)OCC(=O)N(C)c1c(N)n(Cc2ccccc2)c(=O)[nH]c1=O`?
Pf growth 96h: inactive; HCV inhibitor: inactive; HCMV antiviral: inactive; Pf growth 48h: inactive
